Shown are actives, neighbours in structure and some others; about 19% of the full set was active somewhere.
TDP1 cell CPT: growth inhibition of DT40 Tdp1-/-;hTDP1 cells with camptothecin (screen for TDP1 inhibitors); chicken DT40 Tdp1-/-;hTDP1 cells + 20 nM CPT, ATP luminescence, 48 h; Potency, µM (series often up to 46.2 µM), for the others: top-dose activity change, negative = growth inhibition, most hits filed as inhibitors; 420,000 tested, 12% active; AID 686979; further: nearly all actives have a fitted effect of over 55% in size
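Chicken DT40 Tdp1-/- cells complemented with human TDP1, 400 cells/well, exposed to compounds plus 20 nM camptothecin for at least 48 h at 37 C; viability read as ATP content by CellTiter-Glo luminescence.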
HT1080-NT tox: kills 2HG-producing HT-1080-NT fibrosarcoma cells; HT-1080-NT fibrosarcoma viability, CellTiter-Glo ATP luminescence, 48 h; Potency, µM (series often up to 46.1 µM), for the others: at the highest dose activity, negative = less viability, usual class: cytotoxic; 360,000 tested, 1.6% active;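 further: NT is the 2HG producing partner of a matched IDH1 knockdown line; 0% = DMSO-treated cells and -100% = media-only wells without cells; nearly all actives have a fitted effect of over 55% in size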
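HT-1080-NT; 750 cells/well; 5% FBS RPMI; 48 h compound, 37 degrees C; CellTiter-Glo luminescence; curve fitting and curve-class assignment.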
HT1080 IDH1KD tx: HT-1080 IDH1 knockdown cell toxicity (counter line); Potency, µM (series often up to 46.1 µM), inactives show at the top dose activity, negative = toxicity, most hits filed as cytotoxic; HT-1080 IDH1 knockdown viability, ATP luminescence, 48 h; 360,000 tested, 2% active;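 further: 0% = DMSO wells and -100% = cell-free medium wells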
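Cytotoxicity counter-line: IDH1KD HT-1080, 48 h, CellTiter-Glo. Curves classed by r2, magnitude and activity.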
TDP1 cell noCPT: qHTS for Inhibitors of human tyrosyl-DNA phosphodiesterase 1 (TDP1): qHTS in cells in absence of CPT | AID 686978, 2013 | Potency, µM (doses to about 46.2 µM), for inactives: at the top dose activity change, negative = growth inhibition, hits mostly inhibitors | DT40 Tdp1-/- hTDP1 cells, no CPT, ATP luminescence, 48 h | 420,000 tested, 15% active; further: nearly all actives have a fitted effect of over 55% in size
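Camptothecin absent (DMSO only). Human TDP1-complemented DT40 knockout cells, 400 cells/well, 37 °C for minimum 48 hr; ATP measured via CellTiter-Glo, 30 min dark incubation, luminescence.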
KB-V1 MDR tox: KB-V1 MDR subline cytotoxicity; KB-V1 MDR cells viability, CellTiter-Glo, 72 h; Potency, µM (titrated, usually from 46.1 µM), actives largely listed as cytotoxic; 400,000 tested, 3.4% active; AID 1347076; further: nearly all actives have a fitted effect of over 60% in size
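Drug-selected KB-V1 cells, grown in DMEM lacking phenol red with 10% FBS, receive compound titrations; after three days at 37 degrees C, surviving cell ATP is quantified by CellTiter-Glo luminescence and responses normalized and curve-fitted.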
KB-3-1 tox: kills parental KB-3-1 adenocarcinoma cells | KB-3-1 viability, CellTiter-Glo ATP luminescence, 72 h | Potency, µM (top dose mostly 46.1 µM), actives largely listed as cytotoxic | 400,000 tested, 1.4% active | AID 1347075; further: nearly all actives have a fitted effect of over 60% in size
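Parental KB-3-1 adenocarcinoma cells in phenol-red-free DMEM with 10% FBS were pin-treated with compounds at several concentrations, incubated 72 h at 37 °C, and viability read by CellTiter-Glo luminescence; concentration-effect curves were fitted after normalization.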
Active calls of the source: *; i = inactive; ? = inconclusive; nt = no result given; [ ] = remark or other dose. The call rests on the fitted dose curve; in most records, active means well fitted curve in the direction sought with a large enough effect; inconclusive means small, poorly fitted or top-dose-only effect, or another doubt; inactive means no such curve, though single readings can be large; an effect the other way counts as inactive or inconclusive. Unless noted, on the % scale 0 is the no-effect control and ±100 the full control effect; potency means the concentration at half of the fitted maximal effect.

SMILES	TDP1 cell CPT	HT1080-NT tox	HT1080 IDH1KD tx	TDP1 cell noCPT	KB-V1 MDR tox	KB-3-1 tox
CC(C)Oc1ccc(/C=N/NC(=O)C2CCCN2S(=O)(=O)c2ccc(Cl)cc2)cc1 (configuration not stated)	?	-19%	-9%[9.24 µM]	21µM*	?	i
CCc1nc2c(OCc3cc(Cl)cc(Cl)c3)cccn2c1N(C=O)Cc1ccc(OC)cc1	23µM*	?	?	?	?	?
COc1ccc(CCNC2=C(Cl)C(=O)N(CCc3ccc(OC)c(OC)c3)C2=O)cc1OC	15µM*	0%	-11%	10µM*	21µM*	?
O=C(Cc1ccc(Cl)cc1)Nc1nnc2n1CCS2	-18%	nt	nt	-13%	i	i
NC(=S)N/N=C/c1ccc(-c2ccc(SC(F)F)cc2)o1	3.7µM*	?	?	5.2µM*	i	?
COCC(=O)N/N=C\c1ccccc1OC/C=C/c1ccccc1	?	-2%	?	26µM*	i	?
COc1cc(OC)cc(N2C(=O)N(Cc3ccc(C(C)(C)C)cc3)c3ccccc3S2(=O)=O)c1	?	nt	nt	21µM*	i	i
COc1cccc(CCC(=O)Nc2cccc(S(=O)(=O)N3CCCC3)c2)c1OC	?	-1%	-3%	?	i	i
O=C(Nc1ccc(F)cc1)c1oc2ccccc2c1NC(=O)C12CC3CC(CC(C3)C1)C2	2%	nt	nt	?	i	i
CN1CCN(c2ccc(S(=O)(=O)N3CCCCC3)cc2NC(=O)Cc2c(F)cccc2Cl)CC1	?	-5%	-20%	?	?	i
COc1cccc(C(C)(O)c2nc(-c3cccc(C#N)c3)cs2)c1 (configuration not stated)	18µM*	-27%	-14%	13µM*	?	i
CCOC(=O)/C(C#N)=C\c1cn(C)c2ccccc12	25%	-12%	-13%	-11%	i	i
CCOc1ccc(/C=N/NC(=O)c2ccc(Cn3cc([N+](=O)[O-])cn3)o2)cc1	-20%	-8%	-13%	-23%	i	i
Clc1cccc(CNCCCSc2nnnn2-c2ccccc2)c1	?	nt	nt	?	i	i
CCOc1ccccc1NC(=O)c1cccc(NC(=O)CC(c2ccccc2)c2ccccc2)c1	23µM*	5%	5%	26µM*	i	i
CCOc1ccc2[nH]c3c(N4CCC5(CC4)OCCO5)ncnc3c2c1	23µM*	?	23µM*	23µM*	?	?
Cc1ccc(S(=O)(=O)N2C[C@H]3[C@H]4C(=O)N(c5ccccc5)C(=O)[C@H]4CC(=O)[C@H]3[C@@H]2c2cccc3ccccc23)cc1	1%	16%	29%	19%	i	i
O=C(Nc1ccc(Cc2ccncc2)cc1)C1CCC(N2C(=O)C3CC=CCC3C2=O)CC1 (configuration not stated)	21µM*	-25%	-21%	16µM*	15µM*	i
CCn1cc(C(=O)NCC(C)C)c(=O)c2cc(F)c(N3CCN(C(=O)c4ccco4)CC3)cc21	?	-15%	0%	21µM*	16µM*	i
N#CCc1nc2c3c4c(sc3ncn2n1)CCCC4	-4%	3%	3%	-21%	?	2.3µM*
O=C(CSc1nc2c([nH]c3ccccc32)c(=O)n1-c1ccc(F)cc1)N1CCCCCC1	?	nt	nt	?	i	i
Cc1ccc(NC(=O)Nc2cccnc2)cc1NC(=O)Nc1cccnc1	13µM*	?	?	9.2µM*	?	?
Nc1ccc(C(=O)N/N=C/c2cn(Cc3ccc(F)cc3)c3ccccc23)cc1	-26%	-17%	-25%	-10%	i	i
Cc1ccc(NC(=O)c2nc(S(=O)(=O)Cc3ccc(F)cc3)ncc2Cl)cc1C	3.7µM*	nt	nt	2.3µM*	nt	nt
CCc1nc2c(OCCC3CCCCC3)cccn2c1N(C=O)Cc1ccccc1	16µM*	?	?	?	i	i
SMILES	TDP1 cell CPT	HT1080-NT tox	HT1080 IDH1KD tx	TDP1 cell noCPT	KB-V1 MDR tox	KB-3-1 tox
COc1ccc(C)cc1S(=O)(=O)N1CCN(c2cccc(Cl)c2)CC1	21µM*	nt	nt	?	i	i
CCc1ccc(S(=O)(=O)c2cn(Cc3ccccc3)c3cc(F)c(F)cc3c2=O)cc1	?	nt	nt	?	i	i
COc1ccccc1CNC(=O)c1cccc(S(=O)(=O)N2CCCC2)c1	-7%	-1%	-7%	-3%	i	i
Cc1ccc(S(=O)(=O)Nc2ccc(NC(=O)Nc3ccc(F)cc3F)cc2)cc1	?	0%	-12%	?	23µM*	?
CC(C)CCn1cnc2c(sc3nc4c(cc32)CSC(C)(C)C4)c1=O	?	9%	3%	16µM*	?	i
Cc1cccc(C(=O)N/N=C2\CS(=O)(=O)N(C)c3ccsc32)c1	21µM*	?	?	13µM*	i	?
Cc1ccc(C)c(OCC(O)CN2CCC(CN3C(=O)c4cccc5cccc(c45)C3=O)CC2)c1 (configuration not stated)	5.2µM*	0%	0%	5.8µM*	2.6µM*	18µM*
CC(C)OCCOc1ccc2oc(-c3ccco3)cc(=O)c2c1	-19%	3%	-3%	?	?	i
CN(C)c1ncc2nc(-c3ccc(Cl)cc3)c(=O)n(CCC#N)c2n1	2%	nt	nt	-2%	nt	nt
COc1ccnc(CSC(N)=Nc2ccccc2C(F)(F)F)c1	26µM*	-11%	-17%	15µM*	i	i
CC1(C(=O)Nc2ccc3c(c2)OCO3)CCN1Cc1csc2ccccc12 (configuration not stated)	23µM*	-30%	?	?	?	i
CCOC(=O)c1sc(Nc2nc(OC)cc(OC)n2)nc1C	?	-3%	-1%	21µM*	i	i
Cc1ccc(C)c(CN2CCC(CNC(=O)Nc3ccc(F)c(Cl)c3)CC2)c1	29µM*	26µM*	18µM*	?	i	?

Compound activity deposited in PubChem by National Center for Advancing Translational Sciences (NCATS).
